Data as given in PubChem BioAssay (NCATS).
Inconclusive results are not listed. Activity calls are given as the source filed them. Calls follow the shape of the full dose curve.

Tests used:
[1] = Primary qHTS for inhibitors of SARS-S pseudo-typed particle cell entry (AID 1479145); conditions: SARS-S pseudotyped particle cell entry, luciferase reporter; series mostly up to 57.1 µM; also: nearly all actives have a fitted effect of over 45% in size
[2] = Primary qHTS for Huh7 cytotoxicity: counterscreen for inhibitors of MERS-S pseudotyped particle cell entry (AID 1479147); conditions: cell viability read-out; series mostly up to 57.1 µM
[3] = Primary qHTS for inhibitors of MERS-S pseudo-typed particle cell entry (AID 1479149); conditions: MERS-S pseudotyped particle entry, luciferase; series mostly up to 57.1 µM; also: nearly all actives have a fitted effect of over 60% in size
[4] = Primary qHTS for Vero E6 cytotoxicity: counterscreen for inhibitors of SARS-S pseudo-typed particle cell entry (AID 1479150); conditions: cell viability; series mostly up to 57.1 µM

Measured: Potency

CCCCC1(COC(=O)CCC(=O)O)C(=O)N(c2ccccc2)N(c2ccccc2)C1=O
inactive: [1] | [2] | [3] | [4]

O=C(OCC(COC(=O)c1cccnc1)(COC(=O)c1cccnc1)COC(=O)c1cccnc1)c1cccnc1
inactive: [1] | [2] | [3] | [4]

CCCCN(CCN(CCCC)C(=O)N1CCOCC1)C(=O)N1CCOCC1
inactive: [1] | [2] | [3] | [4]

CC1(C)[C@@H]2CC[C@@]1(C)C(=O)C2
inactive: [1] | [2] | [3] | [4]

Cc1cccc(N(C)C(=S)Oc2ccc3ccccc3c2)c1
inactive: [1] | [2] | [3] | [4]

CNC(=O)c1cnn(-c2nc(N)c3ncn([C@@H]4O[C@H](CO)[C@@H](O)[C@H]4O)c3n2)c1
inactive: [1] | [2] | [3] | [4]

Cc1nnc(C(=O)NC(C)(C)c2nc(C(=O)NCc3ccc(F)cc3)c(O)c(=O)n2C)o1
inactive: [1] | [2] | [3] | [4]

O=C(O)CCc1nc(-c2ccccc2)c(-c2ccccc2)o1
inactive: [1] | [2] | [3] | [4]

FC(F)(F)C(Cl)Br (stereo not given)
inactive: [1] | [2] | [3] | [4]

O=C(NN1CCCC1)NS(=O)(=O)c1ccc(Cl)cc1
inactive: [1] | [2] | [3] | [4]

NCCc1cnc[nH]1
inactive: [1] | [2] | [3] | [4]

O=[N+]([O-])c1nccn1CO[C@@H](CO)[C@H](O)CO
inactive: [1] | [2] | [3] | [4]

CCOC(=O)C(C)(C)Oc1ccc(Cl)cc1
inactive: [1] | [2] | [3] | [4]

CCC(=O)O[C@]1(C(=O)COC)[C@@H](C)C[C@H]2[C@@H]3CCC4=CC(=O)C=C[C@]4(C)C3(F)[C@@H](O)C[C@@]21C (stereo not given in full)
inactive: [1] | [2] | [3] | [4]

CSc1ccc(C(=O)c2[nH]c(=O)[nH]c2C)cc1
inactive: [1] | [2] | [3] | [4]

CC(=O)N(CC(O)CN(C(C)=O)c1c(I)c(C(=O)NCC(O)CO)c(I)c(C(=O)NCC(O)CO)c1I)c1c(I)c(C(=O)NCC(O)CO)c(I)c(C(=O)NCC(O)CO)c1I (stereo not given)
inactive: [1] | [2] | [3] | [4]

CN(C)C(=O)Oc1cccc([N+](C)(C)C)c1
inactive: [1] | [2] | [3] | [4]

C[N+](C)(C)CCCCCCCCCC[N+](C)(C)C
inactive: [1] | [2] | [3] | [4]

CCCCC(=O)O[C@]1(C(=O)CO)CC[C@H]2[C@@H]3CCC4=CC(=O)CC[C@]4(C)[C@H]3[C@@H](O)C[C@@]21C
inactive: [1] | [2] | [3] | [4]

CN(Cc1ccc(C(C)(C)C)cc1)Cc1cccc2ccccc12
inactive: [1] | [2] | [3] | [4]

OC(CCN1CCCCC1)(c1ccccc1)C1CC2C=CC1C2 (stereo not given)
inactive: [1] | [2] | [3] | [4]

C[C@H](N)C(=O)N[C@@H](C)C(=O)NC1[C@H]2CN(c3nc4c(cc3F)c(=O)c(C(=O)O)cn4-c3ccc(F)cc3F)C[C@@H]12 (stereo not given in full)
inactive: [1] | [2] | [3] | [4]

Cc1c(C)c2c(c(C)c1OC(=O)CCC(=O)OCCO)CC[C@@](C)(CCC[C@H](C)CCC[C@H](C)CCCC(C)C)O2
inactive: [1] | [2] | [3] | [4]

CCOC(=O)c1ccc(C#Cc2ccc3c(c2)C(C)(C)CCS3)nc1
inactive: [1] | [2] | [3] | [4]

Cc1ccc(O)cc1
inactive: [1] | [2] | [3] | [4]

CC(O)COc1ccccc1 (stereo not given)
inactive: [1] | [2] | [3] | [4]

CC(=O)OCC(=O)[C@@]1(O)CCC2C3CCC4=CC(=O)CC[C@]4(C)C3[C@@H](O)C[C@@]21C (stereo not given in full)
inactive: [1] | [2] | [3] | [4]

CC(=O)OC[C@H]1O[C@@](COC(C)=O)(O[C@H]2O[C@H](COC(C)=O)[C@@H](OC(C)=O)[C@H](OC(C)=O)[C@H]2OC(C)=O)[C@@H](OC(C)=O)[C@@H]1OC(C)=O
inactive: [1] | [2] | [3] | [4]

CC1(C)[C@H](C(=O)O)N2C(=O)C[C@H]2S1(=O)=O
inactive: [1] | [2] | [3] | [4]

O=S1(=O)OC(c2ccc(O)cc2)(c2ccc(O)cc2)c2ccccc21
inactive: [1] | [2] | [3] | [4]

C/C(=N/NC(=O)c1ccncc1)C(=O)O
inactive: [1] | [2] | [3] | [4]

CCCc1ncc(C[n+]2ccccc2C)c(N)n1
inactive: [1] | [2] | [3] | [4]

CCOc1ccc(NC(C)=O)cc1
inactive: [1] | [2] | [3] | [4]

CN1CCOC(c2ccccc2)c2ccccc2C1 (stereo not given)
inactive: [1] | [2] | [3] | [4]

N[C@H](C(=O)O)[C@@H](O)c1ccc(O)c(O)c1
inactive: [1] | [2] | [3] | [4]

N[C@@H](CSCCCO)C(=O)O
inactive: [1] | [2] | [3] | [4]

COc1nc(C)nc(Cl)c1NC1=NCCN1
inactive: [1] | [2] | [3] | [4]

CC(C)C(=O)OCc1cccc(OC(=O)[C@@H]2N3C(=O)[C@@H](NC(=O)Cc4ccccc4)[C@H]3SC2(C)C)c1
inactive: [1] | [2] | [3] | [4]

C/C=C/c1ccc(O)c(OC)c1
inactive: [1] | [2] | [3] | [4]

NC1=NCC2c3ccccc3Cc3ccccc3N12 (stereo not given)
inactive: [1] | [2] | [3] | [4]
